Compounds with a hit are over-represented: about 2.3% of the library has one in this group of screens.
IL-2 act – qHTS of IL-2 Activators | 360,000 compounds, 0.065% hits | activation, % (series mostly up to about 46 µM) | AID 652025, 2013 | IL-2 activation reporter assay, cell-based qHTS; stimulated with anti-CD3/CD4/CD28 beads; in transgenic mouse T cells; in the data active means activation above about 50%; inconclusive means mostly about 30% to 49%; further: 0% is about no effect
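Using fluorescent plate cytometry, EGFP and DsRed are detected in transgenic mouse T cells stimulated 18 h at 37 degrees C with antibody-coated beads after 60 min compound pretreatment.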
Nrf2 activator – qHTS of Nrf2 Activators | Potency, µM (series often up to 46.1 µM), for the others: at the highest dose activation, hits mostly activators | AREc32 ARE-luciferase reporter (MCF7-derived line), luminescence, 24 h | 410,000 compounds, 0.31% hits; further: potency means the concentration at half of the fitted maximal effect; % of control where 0% means no effect; nearly all actives have a fitted effect of over 65% in size
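Each well held 1000 AREc32 cells, which were incubated with compound for 24 hr at 37 deg C after overnight attachment, and ARE reporter activity was quantified by firefly luciferase luminescence.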
Nrf2 block – Nrf2 qHTS screen for inhibitors; A549 ARE-Fluc reporter, luciferase luminescence, 18-24 h; Potency, µM (top dose mostly 46 µM), for the others: at the top dose activity change, negative = inhibition, hits mostly inhibitors; 360,000 compounds, 2.1% hits; further: potency means the concentration at half of the fitted maximal effect; on the % scale 0 is the no-effect control and ±100 the full control effect; nearly all actives have a fitted effect of over 60% in size
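Reporter: ARE-Fluc in A549. Exposure: 18-24 h, 37 °C, 5% CO2, 5% FBS OPTI-MEM. Readouts: fluorescent cytotoxicity (CellTiter-Fluor), then luminescent Nrf2 signal after BugLite.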
A549 tox-1 – Nrf2 qHTS screen for inhibitors: counterscreen for cytotoxicity | AID 504648, 2011 | Potency, µM (highest dose often 46 µM), for the others: at the top dose activity change, negative = cytotoxicity, most hits filed as inhibitors | 390,000 compounds, 0.16% hits | A549 ARE-Fluc cells, CellTiter-Fluor viability, 18-24 h; further: potency means the concentration at half of the fitted maximal effect; on the % scale 0 is the no-effect control and ±100 the full control effect
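A549 ARE_Fluc cells in 5% FBS OPTI-MEM were exposed to compounds in concentration-response for 18-24 h at 37 deg C. Viability was read by CellTiter-Fluor fluorescence (Ex 405/Em 525) after 30 min, before the luciferase read.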
FLuc counter 3 – Nrf2 qHTS screen for inhibitors: Purified Fluc Biochemical Counterscreen for Hit Validation | Potency, µM (titrated, usually from 57.5 µM), inactives show at the top dose activity change, negative = inhibition, hits mostly inhibitors | purified firefly luciferase, luminescence inhibition | shares compounds with Nrf2 block | 1,400 compounds, 4% hits; further: potency means the concentration at half of the fitted maximal effect; on the % scale 0 is the no-effect control and ±100 the full control effect; nearly all actives have a fitted effect of over 65% in size
Target sequence (P08659 whole entry, looked up): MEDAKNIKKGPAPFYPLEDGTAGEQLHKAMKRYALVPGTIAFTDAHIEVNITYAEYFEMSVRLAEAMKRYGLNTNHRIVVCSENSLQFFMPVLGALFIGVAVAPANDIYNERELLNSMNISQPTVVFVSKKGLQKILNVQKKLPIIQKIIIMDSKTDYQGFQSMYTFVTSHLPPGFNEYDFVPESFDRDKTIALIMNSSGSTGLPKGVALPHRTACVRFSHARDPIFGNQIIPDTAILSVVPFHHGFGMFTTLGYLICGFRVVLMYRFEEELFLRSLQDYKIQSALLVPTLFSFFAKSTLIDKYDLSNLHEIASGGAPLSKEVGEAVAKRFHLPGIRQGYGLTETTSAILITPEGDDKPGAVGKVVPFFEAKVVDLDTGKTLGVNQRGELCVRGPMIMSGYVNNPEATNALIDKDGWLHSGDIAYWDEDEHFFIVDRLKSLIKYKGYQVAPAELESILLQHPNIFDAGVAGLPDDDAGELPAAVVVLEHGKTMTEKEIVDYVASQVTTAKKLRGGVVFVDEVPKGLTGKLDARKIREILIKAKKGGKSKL
A549 tox-2 – Nrf2 qHTS screen for inhibitors: A549 ARE-Fluc Cytotoxicity Counterscreen for Hit Validation | shares compounds with Nrf2 block | A549 ARE-Fluc cells, cytotoxicity counterscreen | Potency, µM (series often up to 46.1 µM), without a hit: at the top dose activity change, negative = cytotoxicity, hits mostly inhibitors | 1,400 compounds, 2% hits | AID 720523, 2013;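 further: potency means the concentration at half of the fitted maximal effect; cells exposed to compounds for 18 to 24 hours; on the % scale 0 is the no-effect control and ±100 the full control effect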
Nrf2 ARE inh – Nrf2 qHTS screen for inhibitors: Nrf2 A549 ARE-Fluc Confirmation Assay for Hit Validation; shares compounds with Nrf2 block; A549 ARE-firefly luciferase reporter, luminescence; Potency, µM (titrated, usually from 46.1 µM), for inactives: at the highest dose activity change, negative = inhibition, usual class: inhibitors; 1,400 compounds, 74% hits; AID 720524, 2013; further: potency means the concentration at half of the fitted maximal effect; on the % scale 0 is the no-effect control and ±100 the full control effect; nearly all actives have a fitted effect of over 65% in size
* = called active by the depositor; ? = inconclusive; . = not tested or not shown. Unless noted, the call rests on the fitted dose curve; in most records, active means well fitted curve in the direction sought with a large enough effect; inconclusive means small, poorly fitted or top-dose-only effect, or another doubt; inactive means no such curve, though single readings can be large; an effect the other way counts as inactive or inconclusive.

SMILES | IL-2 act | Nrf2 activator | Nrf2 block | A549 tox-1 | FLuc counter 3 | A549 tox-2 | Nrf2 ARE inh
Cc1ccc(C(C#N)c2ccc(C(=O)c3ccc(F)cc3)cc2)cc1 (stereo not given) | 1 | 4% | 26µM* | -1% | . | . | .
O=C(O)c1ccc(NC2=C(Cl)C(=O)c3ccccc3C2=O)cc1 | -5 | 10% | 1% | -11% | . | . | .
CCCN(CCC)CCCNC(=O)C1CCC(CNS(=O)(=O)c2ccc(NC(C)=O)cc2)CC1 (stereo not given) | . | 0% | . | -1% | . | . | .
COc1ccc(-n2cc(C(=O)NCc3ccccc3)c3ccccc3c2=O)cc1 | . | 2% | 11% | 5% | . | . | .
Cc1ccc(Cl)cc1N1CCN(C(=O)CN(C2CCCCC2)S(C)(=O)=O)CC1 | 0 | 0% | 18µM* | -10% | . | . | .
CCOc1ccc(S(=O)(=O)NCc2ccncc2)cc1 | -4 | 0% | 0.41µM* | -29% | 0% | -9% | 0.65µM*
Cc1ccc(NC(=O)c2cn(-c3ccccc3)nc2-c2ccccc2)cc1 | . | 4% | 19% | 10% | . | . | .
CCOC(=O)c1ccc(-n2c(CCC(=O)O)ccc2-c2ccc(Br)cc2)cc1 | . | 14% | -6% | -1% | . | . | .
COc1ccc(C2C(=O)N(C3CCC(C)CC3)CC(=O)N2CCC2=CCCCC2)cc1OC (stereo not given) | . | 0% | . | -4% | . | . | .
Cc1ccc(-c2csc(NC(=O)c3cccc([N+](=O)[O-])c3)n2)cc1 | -1 | -1% | ? | -5% | 2% | -12% | 1.5µM*
COc1ccc(C(=O)NCc2ccc3c(c2)CCN3C(=O)c2ccncc2)cc1 | . | 0% | . | -6% | . | . | .
C[C@]12C=CC(=O)C=C1CC[C@H]1[C@@H]3C[C@@H](O)[C@](O)(C(=O)CO)[C@@]3(C)C[C@H](O)[C@@]12F | -1 | -1% | 0.41µM* | -15% | -1% | -5% | 0.092µM*
CCc1cc2c(NCC3CCCO3)ncnc2s1 (stereo not given) | 1 | -1% | ? | -8% | . | . | .
C[C@H]1C[C@@H]2[C@H]([C@@H](O)C[C@@]3(C)[C@H]2CC[C@]3(O)C(=O)CO)[C@@]2(C)C=CC(=O)C=C12 | -1 | -1% | 0.026µM* | -3% | 0% | -3% | 0.033µM*
CC(O)CNc1nc2c(c(=O)n(C)c(=O)n2C)n1Cc1cccc(C(F)(F)F)c1 (stereo not given) | 1 | 2% | -9% | 2% | . | . | .
O=C(Oc1ccccc1N1C(=O)C2CCCCC2C1=O)c1ccc(Cl)cc1 (stereo not given) | -3 | -1% | 4.6µM* | -3% | -1% | -1% | 6.5µM*
Cc1ccc(NC(=O)Cn2nnc(-c3nc(-c4ccncc4)no3)c2N)cc1 | . | 0% | 28% | 13% | . | . | .
NC(=S)N/N=C/c1ncc(C(F)(F)F)cc1Cl | -6 | 10% | 4.1µM* | ? | -1% | ? | 5.2µM*
COc1ccc(NC(=O)c2cccc(Oc3ccc([N+](=O)[O-])cc3Cl)c2)cc1 | -5 | 0% | ? | ? | . | . | .
CC1CCC(C(C)C)C(OC(=O)Cn2c(-c3ccc(F)cc3)[n+](C)c3ccccc32)C1 (stereo not given) | -1 | 1% | 8.2µM* | ? | -2% | ? | 9.2µM*
C=C1C(=O)OC2C1CCC(C)C1C=CC(=O)C12C (stereo not given) | -1 | ? | ? | -8% | . | . | .
Cc1ccc(S(=O)(=O)c2cccc(S(=O)(=O)N3CCCC3)c2)cc1S(=O)(=O)N1CCCC1 | -4 | 0% | 8.2µM* | -26% | 0% | -11% | 21µM*
O=C1c2ccccc2C(=O)N1c1ccccc1O | . | . | -9% | 2% | . | . | .
CCN=c1scc(-c2ccc3c(c2)NC(=O)CO3)n1N=C1CCCC1 | -1 | 16% | 16µM* | -16% | -10% | -12% | 7.3µM*
Cc1ccc(C)c(OCc2ccc(C(=O)Nc3ccc([N+](=O)[O-])cn3)o2)c1 | 1 | 0% | 2.9µM* | -3% | 3% | -3% | 5.2µM*
SMILES | IL-2 act | Nrf2 activator | Nrf2 block | A549 tox-1 | FLuc counter 3 | A549 tox-2 | Nrf2 ARE inh
CCC(NC(=O)c1cc(COc2ccc(C)nc2)on1)c1ccc(C)cc1 (stereo not given) | -4 | 0% | 8.2µM* | -22% | 0% | 5% | ?
CCc1cc(C(=O)NC2CCCc3c2cnn3-c2cccc(C)c2C)n(C)n1 (stereo not given) | -1 | 1% | 0.18µM* | ? | 1% | -3% | 0.082µM*
O=C1CCCC2=C1C1(CCCC1)N=C(Nc1nc3cc4ccccc4cc3o1)N2 | . | . | -2% | -2% | . | . | .
COc1cccc(NC(=O)CC(C)S(=O)(=O)c2ccc3c(c2)NC(=O)CO3)c1 (stereo not given) | . | 0% | -13% | 15% | . | . | .
CCOc1ccc(NC(=O)c2cnn3c2NC(C)=C(C(=O)Nc2ccc(Cl)cc2)C3c2ccc(OC)c(OC)c2)cc1 (stereo not given) | . | -1% | 9% | -5% | . | . | .
Cc1cc(NC(=O)CSc2nc3c(sc4ccccc43)c(=O)n2CCCN2CCOCC2)n[nH]1 | 0 | -1% | 7.3µM* | ? | 2% | ? | 10µM*
Cc1cc(C)cc(C(=O)NC(=S)Nc2ccc(-c3cc4ccccc4oc3=O)cc2)c1 | 27 | -3% | 3.7µM* | 1% | -7% | -19% | ?
CCN(CC)CCCNC(=O)Cn1nc(C)n2c(cc3sccc32)c1=O | . | 1% | 1% | 6% | . | . | .
O=C(Cn1cnc2ccccc21)Nc1ccc(SC(F)F)cc1 | -1 | 5% | 4.1µM* | -17% | -20% | -1% | ?
CC(=O)c1ccc(C(=O)N(Cc2cccnc2)c2nc3c(C)c(C)ccc3s2)cc1 | . | 0% | . | -17% | . | . | .
CCOC(=O)N1CCN(C(=O)c2ccc(Cn3c(=S)[nH]c4cc5c(cc4c3=O)OCO5)cc2)CC1 | 1 | 0% | 9.2µM* | ? | -22% | -9% | 8.2µM*
COc1ccc(S(=O)(=O)n2nc(OC(=O)c3ccc(C)cc3)cc2N)cc1 | -1 | -2% | 0.58µM* | -14% | -23% | 5% | .
CCN(CC)c1ccc(Nc2nc(N3CCOCC3)c3ccccc3n2)cc1 | -2 | 3% | 6.5µM* | ? | ? | -11% | 12µM*
COc1ccc(COC(=O)C2=C(C)NC(=O)NC2c2cccc(Br)c2)cc1 (stereo not given) | 2 | 6% | ? | -5% | 1% | -4% | ?
Cc1cc(NC(c2nnc(-c3ccccc3)o2)c2ccccc2F)ccc1Br (stereo not given) | . | 8% | 7% | -6% | . | . | .
